This passage reports growth inhibition, inhibition and outcome results from PubChem BioAssay.

Assay [1] can be described thus: antimalarial activity against Dd2 strain (AID 2302;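 active = growth inhibition above 50% at the single 2 µM test dose, taken to imply half-maximal potency below 2 µM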;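 note: 0% = DMSO untreated growth and 100% = chloroquine plus artemisinin killed control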). Conditions: P. falciparum Dd2 in RBCs, LDH growth readout, 72 h; at 2 µM; active compounds read high.
Assay [2] is described as follows: HepG2 cytotoxicity, primary screen, cytotoxicity control for P. falciparum antimalarial project, cell-based, ATP luminescence (AID 2303;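 active = inhibition above 50%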;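 note: 0% = DMSO wells and 100% = digitonin-killed cells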). Conditions: HepG2 viability, 24-48 h, at 10 µM, active compounds read high.
Assay [3] addresses L-lactate dehydrogenase (Plasmodium falciparum (isolate CDC / Honduras)) (UniProt Q27743). Kind of assay: PfLDH activity inhibition – cell lysate, 3D7 strain, counter-screen for P. falciparum growth inhibition project (AID 2304).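 Note: 0% = vehicle and 100% = reference inhibitor.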 As to conditions: P. falciparum 3D7 crude extract, LDH APAD/NBT absorbance; at 2 µM; active compounds read high. On the technique in general: A counterscreen serves to expose hits that act by an unwanted route or on another target.

Assay [4] in a line: inhibition of 3D7 malaria parasite growth – strain 3D7 (AID 2306).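 Note: 0% = DMSO wells and 100% = chloroquine plus artemisinin control wells.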 Conditions: P. falciparum 3D7 erythrocytic growth, LDH absorbance, 72 h; at 2 µM; active compounds read high.
For assay [5], the target named is Calcium-dependent protein kinase 1 (Plasmodium falciparum (isolate 3D7)) (UniProt P62344). Kind of assay: PfCDPK1 kinase inhibitors, biochemical, TCAMS library (AID 1159585; cut-off not given, nearly all actives have IC50 up to about 0.98 µM;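 note: inhibitors leave more ATP so luminescence rises with inhibition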). As to conditions: recombinant PfCDPK1, Kinase-Glo ATP depletion luminescence. On the technique in general: Kinase-Glo reads ATP consumption through a luciferase reaction.
For assay [6], the target named is Plasmodium falciparum protein kinase 6 (PK6, PF3D7_1337100) (UniProt Q8IDW1). Kind of assay: PfPK6 kinase inhibitors, biochemical, TCAMS library (AID 1159586). As to conditions: recombinant PfPK6, Kinase-Glo ATP depletion luminescence.
The target in assay [7] is Protein kinase 7 (PK7), Plasmodium falciparum 3D7 (PF3D7_0213400) (UniProt Q7YTF7). Kind of assay: inhibition of Plasmodium PK7 catalytic activity – biochemical, TCAMS antimalarial set, Kinase-Glo luminescence (AID 1159587). Conditions: recombinant PfPK7, Kinase-Glo ATP depletion luminescence.
Assay [8] has as its target Calcium-dependent protein kinase 4 (Plasmodium falciparum (isolate 3D7)) (UniProt Q8IBS5). Kind of assay: PfCDPK4 kinase inhibitors, biochemical, TCAMS library (AID 1159588; cut-off not given, nearly all actives have IC50 up to about 0.91 µM). As to conditions: recombinant PfCDPK4, Kinase-Glo ATP depletion luminescence.

Broadly, the inhibition is the change of the read-out against control, counted positive when it falls.

SMILES strings stand for the structures. Unmarked numbers belong to inactive results. For some of these results: Results with a measured potency or affinity are listed apart. Active and inactive are the calls of the source. Unless noted, the rule behind the calls is not given here.

Chain of Plasmodium falciparum protein kinase 6 (PK6, PF3D7_1337100) (Q8IDW1 1-305): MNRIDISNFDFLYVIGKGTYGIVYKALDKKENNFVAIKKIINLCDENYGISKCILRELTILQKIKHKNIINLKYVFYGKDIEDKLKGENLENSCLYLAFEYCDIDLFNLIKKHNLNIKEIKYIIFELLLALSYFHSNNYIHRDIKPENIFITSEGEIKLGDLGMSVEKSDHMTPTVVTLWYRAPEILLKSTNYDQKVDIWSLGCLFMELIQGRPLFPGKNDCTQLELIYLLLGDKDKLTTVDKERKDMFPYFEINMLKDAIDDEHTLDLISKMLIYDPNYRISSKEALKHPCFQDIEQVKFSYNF
Chain of Protein kinase 7 (PK7), Plasmodium falciparum 3D7 (PF3D7_0213400) (Q7YTF7 1-343): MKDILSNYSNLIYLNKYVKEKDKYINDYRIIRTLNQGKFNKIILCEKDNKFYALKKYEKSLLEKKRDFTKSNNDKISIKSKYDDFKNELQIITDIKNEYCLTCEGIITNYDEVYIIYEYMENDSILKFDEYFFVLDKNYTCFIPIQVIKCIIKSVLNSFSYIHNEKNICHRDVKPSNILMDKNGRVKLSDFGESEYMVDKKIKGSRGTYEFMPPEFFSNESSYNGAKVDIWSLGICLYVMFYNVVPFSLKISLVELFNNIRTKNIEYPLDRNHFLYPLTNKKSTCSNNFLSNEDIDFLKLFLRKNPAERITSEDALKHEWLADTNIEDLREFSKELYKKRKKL
Chain of L-lactate dehydrogenase (Plasmodium falciparum (isolate CDC / Honduras)) (Q27743 whole entry, looked up): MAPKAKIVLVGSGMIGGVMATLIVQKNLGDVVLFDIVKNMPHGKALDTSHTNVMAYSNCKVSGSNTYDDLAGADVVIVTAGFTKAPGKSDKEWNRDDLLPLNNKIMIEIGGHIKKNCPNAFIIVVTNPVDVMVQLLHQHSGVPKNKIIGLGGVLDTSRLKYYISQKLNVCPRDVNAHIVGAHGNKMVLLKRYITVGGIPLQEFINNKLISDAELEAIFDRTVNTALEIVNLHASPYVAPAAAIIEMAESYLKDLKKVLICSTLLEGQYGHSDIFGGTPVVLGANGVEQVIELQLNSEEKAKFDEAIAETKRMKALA
Chain of Calcium-dependent protein kinase 1 (Plasmodium falciparum (isolate 3D7)) (P62344 whole entry, looked up): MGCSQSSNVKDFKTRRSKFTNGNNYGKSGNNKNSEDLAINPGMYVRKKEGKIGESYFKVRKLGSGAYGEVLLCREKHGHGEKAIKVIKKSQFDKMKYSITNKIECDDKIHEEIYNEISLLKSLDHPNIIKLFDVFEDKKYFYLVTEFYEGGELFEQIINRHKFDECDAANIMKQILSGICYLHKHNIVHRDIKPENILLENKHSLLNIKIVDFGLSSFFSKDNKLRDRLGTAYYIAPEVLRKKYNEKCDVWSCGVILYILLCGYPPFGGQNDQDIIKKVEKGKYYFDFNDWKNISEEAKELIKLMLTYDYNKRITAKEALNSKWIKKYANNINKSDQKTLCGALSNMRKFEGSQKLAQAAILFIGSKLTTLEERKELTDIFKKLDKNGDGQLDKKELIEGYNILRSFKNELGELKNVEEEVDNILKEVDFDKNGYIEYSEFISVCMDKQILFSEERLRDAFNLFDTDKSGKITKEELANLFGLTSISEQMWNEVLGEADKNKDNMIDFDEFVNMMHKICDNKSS
Chain of Calcium-dependent protein kinase 4 (Plasmodium falciparum (isolate 3D7)) (Q8IBS5 whole entry, looked up): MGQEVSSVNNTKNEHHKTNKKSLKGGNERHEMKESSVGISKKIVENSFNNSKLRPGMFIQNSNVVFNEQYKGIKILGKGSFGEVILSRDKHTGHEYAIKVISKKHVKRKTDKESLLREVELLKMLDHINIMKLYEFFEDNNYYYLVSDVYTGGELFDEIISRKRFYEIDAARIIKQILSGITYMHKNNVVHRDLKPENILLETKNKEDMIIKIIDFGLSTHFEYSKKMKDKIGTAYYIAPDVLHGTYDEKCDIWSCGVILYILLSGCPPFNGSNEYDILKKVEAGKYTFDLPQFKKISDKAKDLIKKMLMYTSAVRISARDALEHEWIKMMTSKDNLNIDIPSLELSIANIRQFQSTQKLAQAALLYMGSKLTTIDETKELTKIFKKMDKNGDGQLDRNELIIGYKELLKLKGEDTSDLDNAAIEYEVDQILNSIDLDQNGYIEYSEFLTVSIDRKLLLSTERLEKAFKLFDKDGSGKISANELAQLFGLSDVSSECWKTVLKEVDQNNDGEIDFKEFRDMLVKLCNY

Regarding `Cc1cc(Cl)c(S(=O)(=O)N2CCc3ccccc32)cc1OCC(=O)NC1CCCCC1`, the results for the growth inhibition in assay [1] and in assay [4] were 93% (active) and 101% (active), respectively. In addition, the inhibition in assay [2] is 28%; in assay [3] it was -3%. Besides, the outcome in assay [5], in assay [6], in assay [7] and in assay [8] was inactive.

In the case of `CCOC(=O)c1cn(CC)c2cc(F)c(OC3C[C@@H]4CC[C@@]3(C)C4(C)C)cc2c1=O` (stereo not given in full), the growth inhibition in assay [1] was 70% (active); in assay [4] it was 91% (active). The inhibition in assay [2] was -7%; in assay [3], -1%. For the same molecule, the result in assay [5], in assay [6], in assay [7] and in assay [8] was inactive.

Take `O=S(=O)(c1cc(Cl)c(Cl)cc1Cl)N1CCCCC(c2ccc(C(F)(F)F)cc2)=N1`: the growth inhibition was 99% (active) in assay [1] and 98% (active) in assay [4]. In addition, the inhibition in assay [2] was 9%; in assay [3], -1%. Moreover, the outcome in assay [5], in assay [6], in assay [7] and in assay [8] was inactive.

Take `CCCNC(=O)C1Cc2c([nH]c3cc(Br)ccc23)C2(CCN(CCc3ccccc3)CC2)N1` (stereo not given): the growth inhibition was 26% in assay [1] and 92% (active) in assay [4]. The inhibition in assay [2] was 15%; in assay [3] it was -1%. Further, the outcome in assay [5], in assay [6], in assay [7] and in assay [8] was inactive.

As to `CC1CCC(NCc2ccc3c(CNC4CCC(C)CC4)c(O)ccc3c2O)CC1` (stereo not given), the values for the growth inhibition in assay [1] and in assay [4] were 99% (active) and 101% (active), respectively. Further, the values for the inhibition in assay [2] and in assay [3] were 4% and -2%, respectively. In addition, the outcome in assay [5], in assay [6], in assay [7] and in assay [8] was inactive.

Turning to `Brc1ccccc1CNc1ccnc(NCCn2ccnc2)n1`, the values for the growth inhibition in assay [1] and in assay [4] were 33% and 99% (active), respectively. Further, the inhibition in assay [2] was 72% (active); in assay [3] it was 4%. Also, the result in assay [5], in assay [6], in assay [7] and in assay [8] was inactive.

On to `CN1CCC(c2cc3c(cc2Br)CCN3C(=O)Nc2ccc(-c3ccncc3)c(Cl)c2)CC1`, for which the growth inhibition in assay [1] is -1%; in assay [4], 91% (active). Further, the inhibition is 26% in assay [2] and -1% in assay [3]. For the same molecule, the result in assay [5], in assay [6], in assay [7] and in assay [8] was inactive.

With `COc1ccccc1Cc1c(C)nc2nc(N)nc(N)c2c1C`, the growth inhibition was 2% in assay [1] and 96% (active) in assay [4]. The inhibition in assay [2] was 69% (active); in assay [3], -3%. For the same molecule, the result in assay [5], in assay [6], in assay [7] and in assay [8] was inactive.

In the case of `COc1ccc(C=CC(=O)Nc2ccc(N3CCCC3)cc2)cc1`, the figures for the growth inhibition in assay [1] and in assay [4] were 9% and 81% (active), respectively. The inhibition in assay [2] and in assay [3] was -1% each time. Moreover, the result in assay [5], in assay [6], in assay [7] and in assay [8] was inactive.

On to `COc1cc(NC(=O)c2sc(-c3ccc(Cl)cc3)cc2NC(=O)CN2CCCC2)ccc1OCCN1CCCC1`, for which the growth inhibition in assay [1] is 79% (active); in assay [4], 86% (active). Also, the values for the inhibition in assay [2] and in assay [3] were 29% and 3%, respectively. Besides, the outcome in assay [5], in assay [6], in assay [7] and in assay [8] was inactive.

On to `O=C(/C=C/c1ccc(Cl)c(Cl)c1)NC1CCC(CN2CCC(c3cc4ccccc4[nH]3)CC2)CC1` (stereo not given), for which the growth inhibition is -7% in assay [1] and 96% (active) in assay [4]. In addition, the inhibition in assay [2] is 19%; in assay [3], 1%. For the same molecule, the result in assay [5], in assay [6], in assay [7] and in assay [8] was inactive.

Turning to `Oc1ccc2[nH]cc(C3CCN(CCCCCCCCCN4CCC(c5c[nH]c6ccc(O)cc56)CC4)CC3)c2c1`, the growth inhibition was 2% in assay [1] and 101% (active) in assay [4]. Further, the inhibition in assay [2] was 22%; in assay [3] it was -5%. Also, the outcome in assay [5], in assay [6], in assay [7] and in assay [8] was inactive.

Regarding `COc1ccc(S(=O)(=O)NCCC2CCN(CCCCCNC(=O)C=Cc3ccc(Cl)c(Cl)c3)CC2)cc1`, the growth inhibition in assay [1] was -2%; in assay [4], 87% (active). Moreover, the inhibition in assay [2] was 36%; in assay [3] it was 5%. In addition, the result in assay [5], in assay [6], in assay [7] and in assay [8] was inactive.

`CC[C@H](C)CNCc1ccc(OCc2cccc(COc3ccc(CNC[C@@H](C)CC)cc3I)c2)c(I)c1`: the values for the growth inhibition in assay [1] and in assay [4] were 60% (active) and 99% (active), respectively. Also, the inhibition in assay [2] is 99% (active); in assay [3] it was 7%. The result in assay [5], in assay [6], in assay [7] and in assay [8] was inactive.

As for `CCCC(C)Nc1nc(C)cc(N[C@@H](CC(C)C)C(=O)NCc2cccc(F)c2)n1` (stereo not given in full), the values for the growth inhibition in assay [1] and in assay [4] were 63% (active) and 96% (active), respectively. Also, the inhibition in assay [2] was 1%; in assay [3], 0%. Also, the result in assay [5], in assay [6], in assay [7] and in assay [8] was inactive.

For `Cc1ccc(-c2ccc(Cl)cc2Oc2cnc(N)nc2N)o1`, the growth inhibition in assay [1] was 3%; in assay [4], 102% (active). The inhibition in assay [2] is 15%; in assay [3], -2%. In addition, the outcome in assay [5], in assay [6], in assay [7] and in assay [8] was inactive.

Take `O=C(N1CCN(c2cccc(C(F)(F)F)c2)CC1)C(Cl)(Cl)Cl`: the growth inhibition in assay [1] is 35%; in assay [4], 89% (active). In addition, the inhibition in assay [2] was -8%; in assay [3], 2%. The outcome in assay [5], in assay [6], in assay [7] and in assay [8] was inactive.

Regarding `C=CCOc1ccc(-c2c(C)[nH]c(C)c(Br)c2=O)cc1`, the growth inhibition in assay [1] is 96% (active); in assay [4] it was 98% (active). Moreover, the inhibition in assay [2] was 5%; in assay [3] it was -3%. Further, the outcome in assay [5], in assay [6], in assay [7] and in assay [8] was inactive.

For `O=C(/C=C/c1ccc(Cl)c(Cl)c1)NCCCCCN1CCCN(C(=O)Nc2ccc(F)c(F)c2)CC1`, the growth inhibition in assay [1] was -1%; in assay [4], 102% (active). Also, the inhibition was 26% in assay [2] and -2% in assay [3]. Besides, the result in assay [5], in assay [6], in assay [7] and in assay [8] was inactive.

With `CCN(CC)C(=O)C1CCN(C(C(=O)N2CCN(CC(=O)N3CCCC3)CC2)c2cc3ccccc3o2)CC1` (stereo not given), the figures for the growth inhibition in assay [1] and in assay [4] were 4% and 98% (active), respectively. Further, the inhibition is -11% in assay [2] and -7% in assay [3]. In addition, the result in assay [5], in assay [6], in assay [7] and in assay [8] was inactive.
